{
  "source": "ChEMBL document CHEMBL3988442",
  "about": "“University of Dundee, Small-Polar-MMV Screening Library” (2021)",
  "note": "Screen size: about 48,000 compounds; about 13,000 (27%) showed an effect of 50% or more. This is one part of the list.",
  "data": [
    {"test_system": "Wolbachia pipientis", "experiment": "Anti-Wolbachia Cell-Based Screen", "type": "functional", "parameters": "scale not given: in the data most compounds retested in dose-response had high values", "settings": "5 µM", "units": {"Percent Effect": "%"}, "values": [
      {"smiles": "CCc1nccn1C1CCCN(C(=O)c2cnc[nH]2)C1", "note": "(configuration not stated)", "Percent Effect": 2.73},
      {"smiles": "CO[C@@H]1CCN(c2ncc(F)cn2)[C@H]1Cc1cnn(C)c1", "Percent Effect": 112},
      {"smiles": "Cc1nc(S(=O)(=O)NCCC(=O)NCc2ccsc2)cn1C", "Percent Effect": -10.44},
      {"smiles": "COc1ccc(-n2nnc(C(=O)NC(C)C)c2C2CC2)cc1", "Percent Effect": 16.07},
      {"smiles": "Cn1cncc1-c1nnc([C@H]2CCN(Cc3ccc(F)c(F)c3)C2)o1", "Percent Effect": -0.5491},
      {"smiles": "CN1CCN2CCN(Cc3cnc(NCc4ccccc4)nc3)CC2C1", "note": "(configuration not stated)", "Percent Effect": 2.574},
      {"smiles": "O=S1(=O)COCCN1Cc1cccc(Cl)c1", "Percent Effect": -18.09},
      {"smiles": "OCc1cc(C2CCCN2c2ncccn2)n[nH]1", "note": "(configuration not stated)", "Percent Effect": 112},
      {"smiles": "CN(Cc1ccc(F)cc1C#N)CC(F)(F)F", "Percent Effect": -4.053},
      {"smiles": "CN(CC(F)(F)F)C(=O)CN1CCC(c2cc3ccccc3[nH]2)CC1", "Percent Effect": -8.939},
      {"smiles": "CSCCC(NC(N)=O)C(=O)Nc1ccc(-n2cccn2)nc1", "note": "(configuration not stated)", "Percent Effect": -4.081},
      {"smiles": "Cn1cc(CN2CCn3c(CNC(=O)c4cccn4C)cnc3C2)cn1.O=C(O)C(F)(F)F", "Percent Effect": -0.1323},
      {"smiles": "O=C(Nc1nncs1)N1CCCN(C2CCCCC2)CC1", "Percent Effect": -4.459},
      {"smiles": "COC(=O)[C@H]1CN(C(=O)NC(C)C)CCN1C(=O)CSC", "Percent Effect": 4.68},
      {"smiles": "CCC(=O)NC1CCCN(Cc2ccc(NC(C)=O)cc2)C1", "note": "(configuration not stated)", "Percent Effect": 21.19},
      {"smiles": "CCn1cc(-c2nccnc2C2CCCN(C(C)=O)C2)cn1", "note": "(configuration not stated)", "Percent Effect": 156.7},
      {"smiles": "Cn1cnc2cc(C(=O)N3CCC(c4ccccc4C(=O)O)C3)cnc21", "note": "(configuration not stated)", "Percent Effect": 0.5169},
      {"smiles": "c1cnc(NCc2n[nH]c3c2CCN(Cc2ccncc2)C3)nc1", "Percent Effect": -7.099},
      {"smiles": "CN1CCOC(CNCc2cnc(C(C)(C)C)s2)C1", "note": "(configuration not stated)", "Percent Effect": 83.62},
      {"smiles": "Cc1noc(C)c1C(=O)NCc1ccc(N2CCOC(C)C2)nc1", "note": "(configuration not stated)", "Percent Effect": 6.815},
      {"smiles": "COC(=O)CCC(=O)N1CCC2(CN(Cc3ccccc3F)C2)C1", "Percent Effect": 106.8},
      {"smiles": "CSCCc1c(-c2ccccc2)ncn1[C@H]1C[C@@H](C(=O)O)N(C)C1", "Percent Effect": 9.47},
      {"smiles": "CC(C)NC(=O)C1CN(C(=O)N2CCCC2)CC12CCOCC2", "note": "(configuration not stated)", "Percent Effect": -8.761},
      {"smiles": "COc1ccsc1C(=O)Nc1cc(CN2CCOCC2)ccc1C", "Percent Effect": -3.737},
      {"smiles": "O=C(CCn1ccc2ccc(F)cc21)/N=c1\\[nH]nc(C2CCCO2)s1", "note": "(configuration not stated)", "Percent Effect": 105.1},
      {"smiles": "CCCOC1CCCN(C(=O)c2csc(S(N)(=O)=O)c2)C1", "note": "(configuration not stated)", "Percent Effect": 6.923},
      {"smiles": "CC(c1cccc(Cl)c1)N(C)CCS(=O)(=O)CCC(N)=O", "note": "(configuration not stated)", "Percent Effect": 6.991},
      {"smiles": "CC(C)(C(=O)NCC(N)=O)c1ccccc1F", "Percent Effect": -10.57},
      {"smiles": "Cc1cc(=O)[nH]c(=O)n1COCCOCc1ccccc1", "Percent Effect": 87.63},
      {"smiles": "O=C(c1ccnnc1)N1CC[C@H](OCC2CC2)[C@@H]1Cc1ccncc1", "Percent Effect": 0.4029},
      {"smiles": "O=C(NCCN1CCOCC1)c1ccnn1-c1ccc2ccccn12.O=C(O)C(F)(F)F", "Percent Effect": -0.1496},
      {"smiles": "COc1cc(N2CCCn3cnc(COC(C)C)c3C2)ncn1.O=CO", "Percent Effect": -4.807}
    ]}
  ]
}
